Among the data in PubChem BioAssay AID1259240 (Keith Lab, Institute of Cancer Science, University of …, 2017) are fold change and outcome values, retold here.

Values without a mark were called inactive. Calls of active or inactive are those of the source. No stated cut-off is given here; in the data, active means fold change mostly below about -2 (no sharp cut-off); inactive means mostly above about -1.8.

A short description of this assay: TERT promoter activity modulators, primary screen, cell-based, luciferase reporter, human (AID 1259240). The conditions noted are these: A2780 TERT promoter luciferase reporter, 16 h; at 20 µM, fold versus average of vehicle-only wells. In general terms: A reporter such as luciferase makes a cellular process visible.
On to `CCOc1cc(C2CC(=O)Nc3cc4c(cc32)OCCO4)ccc1O` (centres undefined), for which the fold change is -1.

As to `COc1cc(Nc2nc3ccccc3n3cnnc23)cc(OC)c1OC`, the fold change was 1.1.

On to `CC1CCCN(S(=O)(=O)c2cccc(-c3cn4cccnc4n3)c2)C1` (centres undefined), for which the fold change was -1.53. The same measure, in the same setting: for `O=C(CC1(CC2=NS(=O)(=O)c3ccccc3N2)CCCC1)NCc1ccccc1` the value was -1.27. On the same count and under the same terms, for `Cc1ccccc1N1CC(O)(c2ccccc2)[N+]2=C1SCCC2` (centres undefined) the value was -1.05; for `COc1ccc(-c2c(C)oc3c(CN4CCN(C)CC4)c(O)ccc3c2=O)cc1OC`, 1.39; for `COc1cc2cc(=O)[nH]c(C)c2cc1OC`, 1.08. For the compound `COc1cc(OC)cc(-c2cc(N3C(=O)Nc4ccccc4N3O)n[nH]2)c1`, the fold change is -1.25. The same measure, in the same setting: under `COc1cc2c(=O)c(S(=O)(=O)c3ccccc3)cn(Cc3ccccc3F)c2cc1OC` stands 1.06.

Turning to `COC(=O)c1nc2n(n1)C(c1ccc(C)cc1)C1=C(CCCC1=O)N2` (centres undefined), the call was inactive. Take `Cc1ccc2c(C)nc(NC3=NCN(CC4CCCO4)CN3)nc2c1` (centres undefined): the fold change is -1.73.

With `Cc1ccc(NC(=O)CC2Sc3ccc(C(F)(F)F)cc3NC2=O)cc1C` (centres undefined), the fold change is -1.24. Same read-out and setting: for `CCOC(=O)C1CCCN(c2c(NCC3COc4ccccc4O3)c(=O)c2=O)C1` (centres undefined) the value was 1.35. Still for that read-out and setting: for `CCn1c(NCc2ccc(Cl)cc2)nc2ccccc21` the value was 1.05. Same read-out and setting: under `CCN1CCN(C(=O)C2CCN(S(=O)(=O)c3ccc4c(c3)oc(=O)n4C)CC2)CC1` stands -1.05; under `O=C(NC1CCCC1)c1ccc(CNc2c(NC3CCCC3)c(=O)c2=O)cc1`, 1.06. In the case of `CCOP(=O)(OCC)C(Nc1ccccn1)c1ccc(F)cc1` (centres undefined), the fold change is -1.13. On the same count and under the same terms, under `CC(CC(=O)NCCc1c[nH]c2ccccc12)CC1=NS(=O)(=O)c2ccccc2N1` (centres undefined) stands -1.46; under `O=C(CSc1nc(-c2cccs2)cc(C(F)(F)F)n1)NCc1cccnc1`, -2.7 (active). The same measure, in the same setting: for `COc1ccc2oc(=O)c(S(=O)(=O)c3ccc(C(C)C)cc3)cc2c1` the value was 1.21. The same measure, in the same setting: under `Cc1ccn2cc(-c3cccc(S(=O)(=O)N4CC(C)OC(C)C4)c3)nc2c1` (centres undefined) stands -1.09; under `CC1(C)CC(=O)c2sc(NC(=O)c3ccccc3)nc2C1`, -1.97. Take `Cn1c(C(=O)N2CCC(C(=O)NCCc3c[nH]c4ccccc34)CC2)cc2sccc21`: the fold change is -1.05.

`O=C(c1ccc2c(=O)n3c(nc2c1)CCCCC3)N1CCCCCC1`: the fold change was 1.21. Same read-out and setting: under `Cn1cnc2c(sc3nc(N4CCOCC4)c4c(c32)CC(C)(C)OC4)c1=O` stands 1.1; under `O=C1CC(c2cc3c(cc2Cl)OCO3)c2cc3c(cc2N1)OCCO3` (centres undefined), 1.12; under `CCOC(=O)C1=C(CS(=O)(=O)c2ccc(Cl)cc2)NC(=O)NC1c1ccc(OCC)cc1` (centres undefined), 1.7.

In the case of `CCOC(=O)N1CCN(c2c(NC3CCCCCC3)c(=O)c2=O)CC1`, the fold change is -1.07. For the compound `COC(=O)C1Cc2cc(OC)c(OC)cc2C(Cc2ccc(OC)c(OC)c2)=N1` (centres undefined), the fold change was -1.78. `c1ccc(-c2nnc3ccc(N4CCC5(CC4)OCCO5)nn23)cc1`: the fold change was 1.02.

Take `O=C(ON=C1CCCC1)c1sc2ccccc2c1Cl`: the fold change is -1.7. Same read-out and setting: for `O=C1c2cccnc2C(=O)N1Cc1ccccc1` the value was 1.84. In the case of `COCCn1c(SCC(=O)NCC2CCCO2)nnc1-c1c[nH]c2ccccc12` (centres undefined), the call was inactive. As for `CC(CC(=O)Nc1nccs1)CC1=NS(=O)(=O)c2ccccc2N1` (centres undefined), the fold change is -1.22. With `Cc1ccc(C2C3=C(CC(C)(C)CC3=O)Nc3ncnn32)cc1` (centres undefined), the compound was called inactive.

In the case of `COc1nc(OCCNS(=O)(=O)c2ccc(C)cc2)nc(N(C)C)n1`, the fold change was -1.19. Same read-out and setting: for `CC(C)CCNC(=O)Cn1c(=O)oc2cc(S(=O)(=O)N3CCc4ccccc43)ccc21` the value was 1.17; for `CSc1ccccc1NC(=O)c1onc(C)c1Cl`, 1.5; for `COc1cc(-c2nc3sccn3c2Nc2ccc(OC)c(OC)c2)ccc1O`, -1.31.
